Results published in PubChem BioAssay (Tox21).
Several values for one entry are separate records, joined by “and”; a condition that tells them apart may be missing. Equal values may be shown once. Results filed as inconclusive are left out. Where a call stands in place of a potency, no number is given. A structure can be active in one record and inactive in another. Activity calls are given as the source filed them. Unless noted, the call rests on the fitted dose curve; in most records, active means well fitted curve in the direction sought with a large enough effect in the repeat runs; inconclusive means weak or mixed curves; inactive means no such curve, though single readings can be large; an effect the other way counts as inactive or inconclusive.

Assays:
[1] = target: Thyrotropin receptor (Homo sapiens) (UniProt P16473); experiment: qHTS assay to identify small molecule antagonists of the thyroid stimulating hormone receptor (TSHR) signaling pathway (AID 1259385; calls by dose curve; further: nearly all actives have a fitted effect of over 20% in size)
In short: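 TSHR-HEK293 cells were plated and held 18 h at 37C/5% CO2, then given compound plus Ro20-1724 and stimulated with TSH at 1.5 ng/mL final. After 30 min at room temperature, cAMP was detected with cAMP-d2/anti-cAMP-cryptate (1 h) by fluorescence.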

[2] = qHTS assay to identify small molecule agonists of the estrogen receptor alpha (ER-alpha) signaling pathway in the presence of an antagonist - cell viability counter screen (AID 1259386);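 further: series mostly up to about 92 µM; cells exposed to compounds for 22 h at 37 °C before the viability read; nearly all actives have a fitted effect of over 30% in size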
In short: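 Steps: 5-day stripped-FBS culture; seed and incubate 24hr; add ICI-182,780 (10.0nM final); pin 15-point compound titration; incubate 22hr at 37C; add CellTiter-Fluor at 21hr; read fluorescence.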

[3] = target: Progesterone receptor (Homo sapiens) (UniProt P06401); experiment: qHTS assay to identify small molecule agonists of the progesterone receptor (PR) signaling pathway (AID 1346784; calls by dose curve; further: nearly all actives have a fitted effect of over 30% in size)
In short: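 The screen uses PR-UAS-bla HEK 293T cells in charcoal-stripped serum (2%). Compounds are applied for 16 hr at 37C after a 6 hr pre-incubation, and reporter activity is detected with a FRET beta-lactamase substrate after 2 hr at room temperature.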

[4] = target: Progesterone receptor (Homo sapiens) (UniProt P06401); experiment: qHTS assay to identify small molecule antagonists of the progesterone receptor (PR) signaling pathway (AID 1346795; active means well fitted inhibition curve with a large enough effect in the signal ratio in the repeat runs, not every such curve was filed as active; the % refers to the signal ratio)
In short: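 After 6 hr plating at 37C in 2% stripped-serum medium, PR-UAS-bla HEK293T cells got compounds, then 1 nM R5020. Sixteen hours later, LiveBLAzer substrate was applied for 2 hr at room temperature and fluorescence was recorded.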

[5] = qHTS assay to identify small molecule antagonists of the progesterone receptor (PR) signaling pathway - cell viability counter screen (AID 1346798); further: series mostly up to about 92 µM; nearly all actives have a fitted effect of over 50% in size
In short: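 Viability was determined by ATP-based luminescence (CellTiter-Glo) in PR-UAS-bla HEK293T cells cultured in 2% charcoal-stripped serum and incubated 16 hr with compounds under R5020 stimulation.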

[6] = qHTS assay to identify small molecule agonists of the progesterone receptor (PR) signaling pathway - cell viability counter screen (AID 1346799; calls by dose curve; further: nearly all actives have a fitted effect of over 45% in size)
In short: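 Viability was scored by ATP luminescence (CellTiter-Glo, 30 min, room temperature) in the same wells used for the reporter readout, after 16 hr compound exposure of PR-UAS-bla HEK293T cells.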

[7] = qHTS assay to identify small molecule antagonists of the TGF-beta/Smad signaling pathway - cell viability counter screen (AID 1346824); further: nearly all actives have a fitted effect of over 50% in size
In short: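 SBE-bla HEK 293T cells were plated overnight at 37 C, then given compounds in DMSO plus TGF-beta1 (added as 0.25 ng/mL solution) for 5 hr. After the bla read, CellTiter-Glo was added to the same wells and luminescence read after 30 min at room temperature.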

[8] = qHTS assay to identify small molecule agonists of the TGF-beta/Smad signaling pathway - cell viability counter screen (AID 1346829); further: top concentration of the series differs between compounds; nearly all actives have a fitted effect of over 45% in size
In short: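 Cytotoxicity counter screen: CellTiter-Glo luminescence (30 min, room temperature) measured in the SBE-bla HEK 293T reporter wells after 5 hr compound treatment at 37 C and the 2 hr substrate step.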

[9] = qHTS assay to identify small molecule agonists of the TGF-beta/Smad signaling pathway (AID 1346859; active means well fitted activation curve with a large enough effect in the signal ratio in the repeat runs, not every such curve was filed as active; the % refers to the signal ratio; further: series mostly up to about 77 µM)
In short: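 Dual-wavelength fluorescence (460/530 nm emission) quantified beta-lactamase expression under the Smad binding element in HEK 293T cells following 5 hr compound treatment at 37 C.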

[10] = target: Thyrotropin-releasing hormone receptor (Homo sapiens) (UniProt P34981); experiment: qHTS assay to identify small molecule antagonists of the thyrotropin-releasing hormone receptor (TRHR) signaling pathway (AID 1346877; active means well fitted inhibition curve with a large enough effect in the repeat runs, not every such curve was filed as active; further: series mostly up to about 51 µM)
In short: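 Human TRHR in HEK293 cells; inhibition of the intracellular calcium rise triggered by 1 nM TRH was followed by fluorescence over 3 min. Compounds were run at 15 concentrations, three replicates each.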

[11] = target: Thyrotropin-releasing hormone receptor (Homo sapiens) (UniProt P34981); experiment: qHTS assay to identify small molecule agonists of the thyrotropin-releasing hormone receptor (TRHR) signaling pathway (AID 1346891; calls by dose curve;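 further: HEK293 cells expressing TRHR with calcium dye readout; series mostly up to about 58 µM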)
In short: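 Kinetic fluorescence (3 min, 1 s intervals) reported intracellular calcium after compound transfer onto TRHR-Hek293 cells pre-loaded with dye for 2 h at 37 °C.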

[12] = Human pregnane X receptor (PXR) small molecule agonists, qHTS cell viability counter screen (AID 1346977); further: nearly all actives have a fitted effect of over 50% in size
In short: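 HepG2 cells stably carrying the PXR-Luc reporter are cultured with 5% charcoal-stripped FBS and treated with compounds for 24hr. CellTiter-Fluor is added at 23hr and fluorescence is read after 1hr.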

[13] = Caspase-3/7 induction in HepG2 cells by small molecules, qHTS assay (AID 1346978); further: nearly all actives have a fitted effect of over 15% in size; further: potency means the concentration at half of the fitted maximal effect
In short: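 Wild-type HepG2 cells (2,000/well) were settled 5 h at 37 C, 5% CO2, then exposed to compounds in DMSO for 17 h. Caspase-3/7 activity was read by luminescence 30 min after adding Caspase-Glo 3/7 reagent at room temperature.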

[14] = Caspase-3/7 induction in CHO-K1 cells by small molecules, qHTS cell viability counter screen (AID 1346979); further: nearly all actives have a fitted effect of over 35% in size; further: potency means the concentration at half of the fitted maximal effect
In short: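 Seeding: 1,500 CHO-K1 cells/well. Rest: 5hr, 37C. Treatment: compounds in DMSO, 16hr. Read: CellTiter-Fluor, 1hr, fluorescence.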

[15] = Caspase-3/7 induction in CHO-K1 cells by small molecules, qHTS assay (AID 1346980); further: nearly all actives have a fitted effect of over 15% in size
In short: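 Wild-type cells were seeded at 1,500 per well and settled 5 hr at 37 C, 5% CO2, then exposed to DMSO-dissolved compounds for 17 hr. Caspase-Glo 3/7 reagent was added, and luminescence was read after 30min at room temperature.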

[16] = Caspase-3/7 induction in HepG2 cells by small molecules, qHTS cell viability counter screen (AID 1346981); further: nearly all actives have a fitted effect of over 30% in size; further: potency means the concentration at half of the fitted maximal effect
In short: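 The parent HepG2 line is plated at 2,000 cells per well and rested 5 hr before compound pinning from DMSO stocks. Following a 16-hr treatment at 37 C, a fluorogenic live-cell substrate (CellTiter-Fluor) reports viability after 1 hr.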

[17] = target: Nuclear receptor subfamily 1 group I member 2 (Homo sapiens) (UniProt O75469); experiment: Human pregnane X receptor (PXR) small molecule agonists, qHTS assay (AID 1346982); further: nearly all actives have a fitted effect of over 35% in size; further: potency means the concentration at half of the fitted maximal effect
In short: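 After plating in 5% charcoal-stripped FBS and a 5 hr rest, PXR-Luc HepG2 cells received compounds in DMSO. Following 24 hr at 37 C, ONE-Glo was added and light output read.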

[18] = target: Nuclear receptor subfamily 1 group I member 2 (Rattus norvegicus) (UniProt Q9R1A7); experiment: Rat pregnane X receptor (rPXR) activation by small molecules, qHTS assay (AID 1346983); conditions: rPXR luciferase reporter cells, One-Glo luminescence, 24 h; stronger effect = higher value; further: nearly all actives have a fitted effect of over 20% in size
In short: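 Cell-based rPXR luciferase reporter assay, 2,000 cells per well, rested 5hr at 37 C before compound addition in DMSO, then 24 hr at 37 C. One-Glo reagent was added and luminescence read after 30 min at room temperature.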

Sequence of Thyrotropin receptor (Homo sapiens) (P16473 whole entry, looked up): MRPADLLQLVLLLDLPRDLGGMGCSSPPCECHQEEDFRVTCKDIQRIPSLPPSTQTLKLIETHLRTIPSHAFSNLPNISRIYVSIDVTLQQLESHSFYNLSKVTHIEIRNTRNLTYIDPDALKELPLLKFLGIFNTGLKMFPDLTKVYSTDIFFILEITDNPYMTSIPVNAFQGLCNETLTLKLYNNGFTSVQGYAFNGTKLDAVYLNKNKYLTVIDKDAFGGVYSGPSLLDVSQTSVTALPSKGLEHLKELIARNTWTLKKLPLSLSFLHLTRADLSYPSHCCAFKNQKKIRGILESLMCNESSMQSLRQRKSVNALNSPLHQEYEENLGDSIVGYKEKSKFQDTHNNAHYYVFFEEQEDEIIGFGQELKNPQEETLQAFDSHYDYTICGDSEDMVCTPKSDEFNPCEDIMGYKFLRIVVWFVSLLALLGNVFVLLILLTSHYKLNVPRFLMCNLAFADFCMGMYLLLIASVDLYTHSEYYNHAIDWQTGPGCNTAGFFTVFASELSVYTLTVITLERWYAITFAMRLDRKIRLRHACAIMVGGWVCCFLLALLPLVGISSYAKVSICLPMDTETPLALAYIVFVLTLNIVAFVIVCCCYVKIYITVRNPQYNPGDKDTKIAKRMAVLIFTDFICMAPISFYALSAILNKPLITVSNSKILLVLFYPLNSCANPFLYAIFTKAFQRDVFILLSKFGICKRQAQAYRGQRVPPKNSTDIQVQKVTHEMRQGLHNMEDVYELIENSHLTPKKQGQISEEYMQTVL
Sequence of Progesterone receptor (Homo sapiens) (P06401 whole entry, looked up): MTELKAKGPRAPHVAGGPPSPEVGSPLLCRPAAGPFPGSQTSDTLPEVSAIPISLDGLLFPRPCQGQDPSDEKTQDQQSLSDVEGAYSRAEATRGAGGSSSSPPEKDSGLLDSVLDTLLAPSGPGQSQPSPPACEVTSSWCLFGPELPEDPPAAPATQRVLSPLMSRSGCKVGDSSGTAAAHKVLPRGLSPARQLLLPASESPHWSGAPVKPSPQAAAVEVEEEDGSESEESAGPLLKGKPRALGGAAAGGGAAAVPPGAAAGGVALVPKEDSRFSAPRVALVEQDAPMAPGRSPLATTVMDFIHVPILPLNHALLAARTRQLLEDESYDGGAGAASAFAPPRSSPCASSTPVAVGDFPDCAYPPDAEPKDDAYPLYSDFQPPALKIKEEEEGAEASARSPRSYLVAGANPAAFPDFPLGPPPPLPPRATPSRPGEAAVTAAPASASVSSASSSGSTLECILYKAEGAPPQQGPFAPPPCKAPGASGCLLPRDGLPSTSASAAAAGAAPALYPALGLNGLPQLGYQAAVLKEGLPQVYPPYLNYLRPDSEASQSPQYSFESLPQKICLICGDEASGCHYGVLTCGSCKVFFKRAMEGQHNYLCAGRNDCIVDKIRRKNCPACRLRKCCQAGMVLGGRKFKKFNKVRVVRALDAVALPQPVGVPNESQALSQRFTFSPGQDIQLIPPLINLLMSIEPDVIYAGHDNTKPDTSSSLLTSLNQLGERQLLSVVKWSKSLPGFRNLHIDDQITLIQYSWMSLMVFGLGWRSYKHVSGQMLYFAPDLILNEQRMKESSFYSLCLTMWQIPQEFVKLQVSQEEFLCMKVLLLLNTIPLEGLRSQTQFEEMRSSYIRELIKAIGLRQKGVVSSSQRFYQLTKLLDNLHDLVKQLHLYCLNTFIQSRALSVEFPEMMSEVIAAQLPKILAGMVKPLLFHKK
Sequence of Thyrotropin-releasing hormone receptor (Homo sapiens) (P34981 whole entry, looked up): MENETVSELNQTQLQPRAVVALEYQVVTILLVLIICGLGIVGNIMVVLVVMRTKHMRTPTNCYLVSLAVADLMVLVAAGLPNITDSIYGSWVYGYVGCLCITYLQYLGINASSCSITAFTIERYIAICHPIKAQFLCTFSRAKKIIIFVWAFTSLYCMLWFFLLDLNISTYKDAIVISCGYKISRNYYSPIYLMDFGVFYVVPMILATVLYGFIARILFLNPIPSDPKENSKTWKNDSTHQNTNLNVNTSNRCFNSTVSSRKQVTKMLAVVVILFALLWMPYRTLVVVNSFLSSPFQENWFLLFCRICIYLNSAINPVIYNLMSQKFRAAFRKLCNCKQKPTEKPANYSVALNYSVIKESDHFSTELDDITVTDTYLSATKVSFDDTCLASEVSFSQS
Sequence of Nuclear receptor subfamily 1 group I member 2 (Homo sapiens) (O75469 whole entry, looked up): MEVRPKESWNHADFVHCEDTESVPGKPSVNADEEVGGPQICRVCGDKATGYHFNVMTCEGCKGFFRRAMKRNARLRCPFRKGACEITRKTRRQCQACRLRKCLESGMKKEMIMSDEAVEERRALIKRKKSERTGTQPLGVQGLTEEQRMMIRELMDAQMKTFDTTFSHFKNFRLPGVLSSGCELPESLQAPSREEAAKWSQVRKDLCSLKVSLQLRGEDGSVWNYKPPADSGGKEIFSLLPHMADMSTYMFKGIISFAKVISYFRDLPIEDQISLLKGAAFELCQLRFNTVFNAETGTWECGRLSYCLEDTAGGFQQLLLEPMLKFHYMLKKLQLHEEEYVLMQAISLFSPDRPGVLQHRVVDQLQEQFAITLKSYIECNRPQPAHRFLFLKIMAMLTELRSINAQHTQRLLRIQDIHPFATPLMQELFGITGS
Sequence of Nuclear receptor subfamily 1 group I member 2 (Rattus norvegicus) (Q9R1A7 whole entry, looked up): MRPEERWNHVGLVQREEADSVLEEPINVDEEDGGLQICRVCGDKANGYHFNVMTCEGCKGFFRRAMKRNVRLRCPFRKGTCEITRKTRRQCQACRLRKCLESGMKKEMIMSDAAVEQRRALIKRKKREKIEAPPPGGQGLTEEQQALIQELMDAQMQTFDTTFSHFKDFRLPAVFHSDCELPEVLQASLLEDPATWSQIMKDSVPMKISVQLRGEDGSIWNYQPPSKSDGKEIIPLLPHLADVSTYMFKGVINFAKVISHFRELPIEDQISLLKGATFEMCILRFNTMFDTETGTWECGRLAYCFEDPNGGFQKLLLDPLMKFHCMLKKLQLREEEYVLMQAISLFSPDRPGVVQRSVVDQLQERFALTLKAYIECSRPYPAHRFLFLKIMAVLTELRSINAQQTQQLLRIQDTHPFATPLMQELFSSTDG

SMILES	outcome [1]	Potency [2]	Potency [3]	Potency [4]	Potency [5]	Potency [6]	Potency [7]	Potency [8]	outcome [9]	Potency [10]	Potency [11]	Potency [12]	Potency [13]	Potency [14]	Potency [15]	Potency [16]	Potency [17]	max activation [18]
CNC(=O)Oc1cccc2c1OC(C)(C)O2	inactive	inactive	inactive	inactive	inactive	inactive	inactive	inactive	inactive	inactive	inactive	inactive	inactive	inactive	inactive	inactive	inactive	
C=CCc1ccc2c(c1)OCO2	inactive	inactive	inactive	inactive	inactive	inactive	inactive	inactive	inactive			inactive	43.5 µM (active) and inactive	inactive	inactive	inactive	61.4 µM (active) and inactive	
N[C@@H](Cc1ccc(N(CCCl)CCCl)cc1)C(=O)O	inactive	inactive	inactive	inactive	inactive	inactive	inactive	inactive	inactive	inactive	inactive	inactive		29.4 µM (active) and 26.6 µM (active)	inactive	26.2 µM (active)		-1.77% (inactive)
CC(O)CCO (stereo not given)	inactive	inactive	inactive	inactive	inactive	inactive	inactive	inactive	inactive	inactive	inactive	inactive	inactive	inactive	inactive	inactive	inactive	
Cc1ccccc1[N+](=O)[O-]	inactive	inactive	inactive	inactive	inactive	inactive	inactive	inactive	inactive	inactive	inactive	inactive	inactive	inactive	inactive	inactive	inactive	
NC(=S)Nc1ccccc1	inactive	inactive	inactive	inactive	inactive	inactive	inactive	inactive	inactive	inactive	inactive	inactive	inactive		inactive	inactive	inactive	
Nn1cnnc1	inactive	inactive	inactive	inactive	inactive	inactive	inactive	inactive	inactive	inactive	inactive	inactive	inactive		inactive	inactive	inactive	
O=[N+]([O-])c1cccc2ccccc12	inactive	inactive	inactive	inactive	inactive	inactive	inactive	inactive	inactive	inactive	inactive	inactive	inactive		inactive	inactive	inactive	
